Laboratory results published in PubChem BioAssay (NCI).
This is part of a sample that, as a whole, favours compounds with a hit. Of some 83,000 tested, about 20% had one in any assay.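 Single-concentration screen, 48 h exposure, 96-well plates. Endpoint: percent growth. Below 10 = active.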 Active and inactive are the calls of the source.

Test system: SW-620 colon
Test: NCI-60 one-dose screen, 48 h (100 = growth as untreated, 0 = no growth, -100 = all killed)
Settings: 10 µM unless noted
Procedure: Growth inhibition of the SW-620 human tumor cell line is measured as a screen for anti-cancer activity. Cells are grown in 96 well plates and exposed to the test compound for 48 hours. Compounds are tested at a single concentration, which is 10^-5 M for most compounds. The reported endpoint is percent growth (GI% or GIPRCNT), where numbers from 0 - 100% represent growth inhibition, and numbers from -100% - 0 represent cell death. For example, a value of 40 represents 60% growth inhibition. A value of 0 means no net growth occurred over the course of the experiment. A value of -40 indicates 40% of cells at the beginning of the experiment died by the end of the experiment. A value of -100 means all cells are dead at the end of the experiment.
NCI-60 Human Tumor Cell Lines Screen was performed using the standard one-dose NCI protocol, which is described in more detail at https://dtp.cancer.gov/discovery_development/nci-60/default.htm.
Compounds with GIPRCNT values below 10 were considered active. Activity score was based on GIPRCNT using the following formula: […]
Score is 0 for GIPRCNT values of 100 or above, 50 for GIPRCNT values of 0, and 100 for GIPRCNT values of -100.

SMILES	growth
CC(C)(C)n1cc(-c2ccnc(NCCCNS(=O)(=O)c3ccc(F)cc3)c2)c(-c2cccc(F)c2)n1	22.4% (inactive)
Cn1cc(-c2csc(-c3ccc(Cl)cc3)n2)c2cccnc21	-62% [100 µM] (active)
CN1CCN(c2ccc(NC(=O)c3cncnc3Nc3ccc(OCc4ccccn4)c(Cl)c3)cc2)CC1	4.15% (active)
CCOC(=O)c1c(C)c2c(n1C)CSc1cc(C(=O)c3ccccc3)c(=O)[nH]c1-2	93.8% [100 µM] (inactive)
CCN(CC)CCCN1C(=O)c2c(c(C)c3c(oc4cc(O)ccc43)c2C)C1=O	-36% (active)
CCCNC(=O)Oc1ccc(/C(=C(/C)Cc2ccc(OC)cc2)c2ccc(OCCCN(C)C)cc2)cc1	97.1% (inactive)
COc1ccc(-c2cc(-c3ccc(Cl)cc3)c(C#N)c(=O)n2CCCCC(=O)Nc2ccccc2N)cc1	71.8% (inactive)
O=C1COCCN1c1ccc(Nc2nc(Cl)nc(OCc3cn(Cc4ccccc4)nn3)n2)cc1	88.6% (inactive)
CCOC(=O)CSc1ncnc2c1c(-c1ccccc1)c(-c1ccccc1)n2-c1ccc(C)cc1	81.2% (inactive)
CC1=C(C(=O)OC(C)C)C(c2ccc3c(c2)OCO3)NC(=S)N1 (stereo not given)	107% (inactive)
CCN(CC)CCNC(=O)c1cn2ncnc(Oc3ccc(NC(=O)Nc4ccc(Cl)c(C(F)(F)F)c4)c(F)c3)c2c1C	-62.1% (active)
COC(=O)/C=C1/SC(=Nc2ccc(C)cc2)N(CCc2c[nH]c3ccc(O)cc23)C1=O	44.2% (inactive)
COc1ccc2c(c1)[n+]([O-])c(C(=O)/C=C/C=C(\Cl)c1cc(OC)c(OC)c(OC)c1)c(C)[n+]2[O-]	103% (inactive)
COc1ccc(N2CCC(=O)NC2=S)cc1	96.8% (inactive)
O=[N+]([O-])c1ccc(N/N=C(/C(=N/Nc2ccc([N+](=O)[O-])cc2)c2ccccc2)c2ccccc2)cc1	47.6% (inactive)
COC1C[C@H](O[C@@H]2C[C@H](O[C@@H]3C[C@H](O[C@@H]4C(=O)c5c(cc6cc(O[C@H]7C[C@@H](O[C@H]8C[C@@H](O)[C@H](O)C(C)O8)[C@H](O)C(C)O7)c(C)c(O)c6c5O)C[C@H]4C(OC)C(=O)[C@@H](O)[C@@H](C)O)OC(C)[C@H]3O)OC(C)[C@@H]2O)OC(C)[C@@H]1O (stereo not given in full)	9.73% (active)
COC(C(=O)[C@@H](O)[C@@H](C)O)[C@@H]1Cc2cc3cc(O[C@H]4C[C@@H](O[C@H]5C[C@@H](O)[C@H](O)C(C)O5)[C@H](O)C(C)O4)c(C)c(O)c3c(O)c2C(=O)[C@H]1O[C@H]1C[C@@H](O[C@H]2C[C@@H](O[C@H]3C[C@@H](O)[C@H](OC)C(C)O3)[C@@H](O)C(C)O2)[C@H](O)C(C)O1 (stereo not given in full)	11.3% (inactive)
Cc1nnc(NC(=O)c2nc(S(=O)(=O)Cc3ccc(F)cc3)ncc2Cl)s1	-59.8% (active)
COc1ccc2cc(C(=O)c3coc4ccc(O)cc34)ccc2c1	116% (inactive)
O=C1/C(=C/c2ccccc2Br)COc2ccc(O)c(O)c21	5.6% (active)

SMILES	growth
OCCCC1CCN(C(Cc2ccccc2)c2ccccc2)CC1 (stereo not given)	107% (inactive)
C#Cc1cccc(Nc2ncnc3ccc(-c4cnc(N)nc4)cc23)c1	60.9% (inactive)
Fc1ccc(Nc2nc3nonc3nc2Nc2ccc(I)cc2)cc1	11.2% (inactive)
CC(C)(C)n1cc(-c2ccnc(NCCNS(=O)(=O)c3cccc4ccccc34)c2)c(-c2cccc(F)c2)n1	-26% (active)
COc1cc(/C=C\c2cc(/C=C\c3ccc(O)c(OC)c3)n(C(=O)COc3ccc(Cl)cc3Cl)n2)ccc1O	16.7% (inactive)
Cc1ccc(/C=C2\CN(C(=O)OC(C)(C)C)C/C(=C\c3ccc(C)cc3)C2=O)cc1	5.21% (active)
COc1cc(CNS(=O)(=O)c2ccc(C)cc2)ccc1OCc1cn(-c2ccc(F)cc2)nn1	98.6% (inactive)
COc1cc(-c2cc(-c3cccs3)c(C#N)c(N3CCOCC3)n2)cc(OC)c1OC	4.28% (active)
O=C(/C=C/c1ccc(Cl)cc1)c1cccc(Nc2nc(Nc3ccccc3)nc(Nc3ccccc3)n2)c1	98.8% (inactive)
CC(=O)[C@@H]1CCC=C2CC[C@]3(C)[C@@H](CC[C@@H]4[C@@]5(C)CCCNC(C)(C)[C@@H]5CC[C@]43C)[C@H]21	-58.9% (active)
N#Cc1c(NC(=O)c2ccccc2)sc2c1CCC(=O)C2	11.6% (inactive)
CN(CCn1sc(=O)n(Cc2ccccc2)c1=O)Cc1ccc2c(Cl)cc(Cl)c(O)c2n1	22.7% (inactive)
C#CCOc1ccc2ncnc(Nc3ccc(NC(=O)CCl)cc3)c2c1	-13.9% (active)
O=C(CCC(=O)N/N=C/c1ccccc1O)N/N=C/c1ccccc1O	44.8% (inactive)
Cc1nc2sc(C(=O)Nc3ccccc3)c(N)c2cc1C(=O)c1ccccc1	27.8% (inactive)
CCS/C(Nc1ccccc1)=C(\C#N)C(=O)N/N=C/c1ccc(Cl)cc1Cl	18.6% (inactive)
COc1cc2oc(-c3cccc(NC(=O)c4cccc(Br)c4)c3)cc(=O)c2c(OC)c1OC	65.1% (inactive)
C=C(C)[C@@H]1CC[C@]2(C(=O)N3CCN(C)CC3)CC[C@]3(C)[C@H](CC[C@@H]4[C@@]5(C)CC(=C/c6ccncc6)/C(=N/O)C(C)(C)[C@@H]5CC[C@]43C)[C@@H]12	72.8% (inactive)
CCN1C(=O)N(CC)C2C1NN=c1s/c(=C\c3cccc([N+](=O)[O-])c3)c(=O)n12 (stereo not given)	21.1% (inactive)
Cc1ccc(Sc2oc(-c3ccc(C)cc3)nc2[P+](c2ccccc2)(c2ccccc2)c2ccccc2)cc1	-5.3% (active)
